The whole screen tested about 48,000 compounds, of which about 13,000 (27%) showed an effect of 50% or more. The list shows a part of the results.
Each molecule was assayed on Wolbachia pipientis (assay: Anti-Wolbachia Cell-Based Screen). Details: 5 µM.
Type: functional
Design: scale not given: in the data most compounds retested in dose-response had high values

| SMILES | Percent Effect |
| --- | --- |
| COCc1nc(Cn2ncn3cccc3c2=O)no1 | 10.93% |
| O=C(Cn1cnc2cc3c(cc21)OCCCO3)NCCc1ccccc1 | 66.67% |
| Cc1ccc(CNC(=O)C2CCN(C(=O)c3ccccc3)CC2)n1C | -7.91% |
| CCc1cc(O)nc(C2CCCN2C(=O)c2cc(C)no2)n1 (configuration not stated) | -6.64% |
| Cc1ccsc1C(=O)N1CC(C(=O)N2CCCC2)C2(CCOCC2)C1 (configuration not stated) | -0.2023% |
| CCOCn1cc(NC(=O)C2CCN(S(C)(=O)=O)CC2)cn1 | 105.1% |
| Cc1nc(CC(C)C)cc(C(=O)N2C[C@@H](N(C)C)[C@H](C(C)C)C2)n1 | -16.81% |
| OC(CN(Cc1ccccc1)Cc1ccncc1)c1cccs1 (configuration not stated) | 13.62% |
| O=C(NCC1CCCO1)c1nc2c(s1)CCCN2CC1CC1 (configuration not stated) | 97.2% |
| O=C1CC(c2ccc(C(=O)O)cc2)c2ncn(-c3ccccc3)c2N1 (configuration not stated) | 13.74% |
| CS(=O)(=O)N1CCC2(CC1)COC(COc1cccnc1)C2.O=C(O)C(F)(F)F (configuration not stated) | -9.864% |
| O=c1[nH]nc(CNc2ncc(Cl)cn2)[nH]1 | -6.867% |
| CS(=O)(=O)N1CCc2sc(C(=O)NCc3ccncc3)cc21 | 102.3% |
| O=C(NCc1csc(Br)c1)c1ccncc1 | 3.838% |
| Cc1nc(CN2CCCC2C(=O)OCc2ccccc2)oc1C (configuration not stated) | 2.818% |
| CCc1ccc(CN2C[C@@H](C(=O)O)[C@H](c3ccccc3OC)C2)o1 | -18.6% |

| SMILES | Percent Effect |
| --- | --- |
| CC(C)Oc1cc(N2CC[C@H](CO)[C@@H](O)C2)nc(N)n1 | -19.56% |
| Cc1cc(C)cc(OCCC(=O)N2CCOCC2c2ncon2)c1 (configuration not stated) | -11.58% |
| Fc1cnc(N2CCn3cc(CNc4ccccn4)nc3C2)nc1.O=C(O)C(F)(F)F.O=C(O)C(F)(F)F | -14.44% |
| COc1ncccc1C(=O)N1CCC(CNC(C)=O)CC1 | -0.8543% |
| O=C1Nc2ccccc2/C1=C1\CCCN1 | 133.6% |
| CCN(CC)C(=O)N1CCN(C2=NCC(C)S2)CC1 (configuration not stated) | -3.513% |
| O=C(O)C(F)(F)F.O=C(c1ncccn1)N1C[C@H]2CCC[C@@]2(COCc2ccncc2)C1 | 6.096% |
| CCn1nccc1CNC(=O)C1CC1 | 8.516% |
| CC(C)CCn1cc(C(=O)NC2CCS(=O)(=O)C2)c2ccccc2c1=O (configuration not stated) | 143.5% |
| CC(C)n1ncc2c1NC(=O)C(C#N)C21CCCCC1 (configuration not stated) | 14.23% |
| CCc1nc(CNC(C)(CO)C2CCCCC2)no1 (configuration not stated) | 105.4% |
| CN1CCN(C(=O)NC2CC2)Cc2cccnc21.O=C(O)C(F)(F)F | -1.72% |
| CC(O)CN1CCN(Cc2coc(-c3ccccc3Cl)n2)CC1 (configuration not stated) | 6.495% |
| Cc1nc2cc(C(=O)N3CCCC(n4ccnc4)C3)ccc2n1C (configuration not stated) | 116.9% |
| COC[C@@]12CC[C@@H](N3CCOCC3)C[C@H]1CCN(c1cnccn1)C2 | 11.4% |
| CN(CC1CCN(CCO)CC1)CC(O)c1ccc(F)cc1F (configuration not stated) | 7.101% |
